Experimental data: PubChem BioAssay (NCI)
About 83,000 compounds went through this panel and 20% of them were active in at least one assay; those are over-represented in the sample as a whole.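 Growth was measured after 48 h exposure to one concentration of compound in 96-well plates. Values under 10 count as active.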 Unmarked numbers belong to inactive results. Activity calls are given as the source filed them.

How the values were obtained:
Assay in all cases: NCI-60 one-dose screen, 48 h (100 = growth as untreated, 0 = no growth, -100 = all killed)
Settings in all cases: 10 µM unless noted
[1] = tested on: HCT-15 colon
[2] = tested on: HT29 colon
[3] = tested on: SNB-75 CNS
[4] = tested on: SNB-19 CNS
[5] = tested on: U251 CNS
[6] = tested on: PC-3 prostate
[7] = tested on: SK-MEL-5 melanoma
[8] = tested on: UACC-62 melanoma
[9] = tested on: LOX IMVI melanoma
[10] = tested on: SK-MEL-28 melanoma
[11] = tested on: SK-MEL-2 melanoma
[12] = tested on: EKVX NSCLC
[13] = tested on: SN12C renal
[14] = tested on: UO-31 renal
[15] = tested on: TK-10 renal
[16] = tested on: ACHN renal
[17] = tested on: CAKI-1 renal
[18] = tested on: CCRF-CEM leukemia
[19] = tested on: MOLT-4 leukemia

SMILES	growth [1]	growth [2]	growth [3]	growth [4]	growth [5]	growth [6]	growth [7]	growth [8]	growth [9]	growth [10]	growth [11]	growth [12]	growth [13]	growth [14]	growth [15]	growth [16]	growth [17]	growth [18]	growth [19]
COc1ccc(N2CCN(c3ccc(NC4=C(Cl)C(=O)c5ncccc5C4=O)cc3)CC2)cc1	40.9%	49.9%	52.8%	29.4%	26.7%	53%	50.5%	34.1%	35.3%	71%	71.8%	78.8%	45.5%	46.2%	74.8%	67.3%	61.1%	24.6%	53.3%
C=C1C(=O)O[C@H]2[C@H]1CC/C(CNC(=O)C(C)c1ccc(CC(C)C)cc1)=C\CC[C@@]1(C)O[C@@H]21 (some centres undefined)	-55.7% (active)	-52.4% (active)	64.5%	48.9%	45.2%	16.6%	61.3%	-27.2% (active)	-80.3% (active)	-76.9% (active)	32.9%	0% (active)	-0.803% (active)	-99.7% (active)	-61% (active)	-95.9% (active)	-7.71% (active)	-1.13% (active)	0.34% (active)
CCC(CC)NCC(C)(C)O	101%	108%	98.1%	94.6%	103%	89.9%	110%	94.4%	101%	115%	110%	102%	97.9%	88.2%	109%	102%	89.5%	100%	103%
CC1(C)CC(=O)C2=C(C1)N(c1ccc(F)cc1F)C(N)=C(C#N)C2c1cc(Br)ccc1F (centres undefined)	93.8%	83.5%	67.1%	85.8%	94.8%	76.8%	93%	91.1%	57.5%	109%	94%	94.8%	96.6%	81.3%	104%	94.9%	92.4%	91.8%	88.9%
O=S(=O)(Nc1ccc(-n2cnc3cc(-c4ccc(O)cc4)ccc32)cc1)c1ccccc1	87.2%	95.3%	88.1%	90.1%	65.2%	90.7%	66.8%	82.3%	81%	104%	83.2%	98.4%	73.4%	51.3%	113%	80.6%	68.7%	69.9%	71.7%
Cc1cc2nc3c4cc([N+](=O)[O-])ccc4n(CCN(C)C)c3nc2cc1C	-15.7% (active)	4.93% (active)	-6.58% (active)	8.53% (active)	1.87% (active)	-0.344% (active)	-73.4% (active)	-58.7% (active)	-48.7% (active)	2.33% (active)	-56.5% (active)	-3.49% (active)	1.16% (active)	-41.9% (active)	-5.99% (active)	-13% (active)	-15.7% (active)	3.84% (active)	1.36% (active)
CCOC(=O)c1nc2c3ccccc3ccn2c1C(=O)OCC	99.7%	105%	36.8%	89.2%	105%	110%	98.2%	87.5%	98.6%	113%	112%	76.9%	95.4%	96.4%	102%	99.5%	94.8%	96.1%	95.4%
O=C(Nc1cccc(C(=O)N2CCc3ccc(Cl)cc32)c1)c1ccco1	24.2%	15.9%	0.916% (active)	37.6%	36.7%	69.7%	24.3%	36.3%	35.9%	59.9%	25.8%	54.1%	49.6%	45.1%	77.6%	48.2%	29.6%	29.4%	30.1%
CCCCCN1C=C/C(=C\C(=O)N(C)c2ccc(OC(F)(F)F)cc2)c2ccccc21	99.8%	81.2%	104%	96.9%	95.4%	93.7%	96.5%	89.3%	101%	109%	101%	87.2%	96%	77.4%	105%	108%	89.4%	104%	95.8%
Cc1ccc(C(=O)/C(=C\c2ccc([N+](=O)[O-])cc2)S(=O)Cc2ccc(Cl)cc2)cc1 (centres undefined)	10.8%	-51.1% (active)	75.5%	46.8%	9.49% (active)	6.38% (active)	78.5%	5.87% (active)	-26.5% (active)	46.6%	72.7%	82.4%	-15.6% (active)	3.42% (active)	50.3%	12.7%	59.7%	4.88% (active)	7.82% (active)
CCOC(=O)C1=C(C)NC(SCc2cc(=O)oc3ccc(F)cc23)=N[C@@H]1c1cccc2ccccc12	93%	98.5%	98.8%	101%	102%	87.8%	99.9%	86%	99.9%	109%	85%	114%	93.3%	79.9%	105%	91.9%	87.8%	102%	84.7%
COc1ccc(/C=N/NC(=O)c2cnn3c2NC(c2ccccc2)C3)cc1OC (centres undefined)	41.8%	14%	51.6%	62.6%	54.4%	56.9%	66.7%	47.7%	56.5%	78%	41.9%	87.2%	81.8%	78.9%	75.6%	82.6%	56.1%	66.7%	50.3%
COc1cccc(C(=O)NNc2nc(Cl)nc(N3CCN(C(c4ccccc4)c4ccccc4)CC3)n2)c1	13.3%	20.3%	89.3%	77.4%	100%	34.3%	91.2%	76.5%	2.99% (active)	89.1%	79.1%	89.6%	70.9%	93.4%	97.8%	54.6%	68.7%	-5.32% (active)	4.48% (active)
COc1cc2nc(-c3ccc(Cl)cc3)cc(OCCCN3CCC(O)CC3)c2cc1OC	19%	16.8%	39.6%	73.4%	54.5%	41.7%	-30% (active)	-24.7% (active)	-53.3% (active)	70%	75.8%	56.7%	36.6%	51.3%	92.2%	35.1%	-5.22% (active)	57.5%	44.1%
O=C(CSc1nc2sc3c(c2c(=O)n1-c1ccc(Cl)cc1)CCCC3)Nc1nc(-c2cccc(Br)c2)cs1	87.8%	61.7%	41.7%	84.8%	78.8%	57.5%	82.8%	85.1%	84.3%	84.4%	97%	75%	79.5%	74.6%	113%	91.1%	49%	87.7%	87.1%
N#Cc1cc(-c2nc3ccccc3s2)c(=O)n(NS(=O)(=O)c2ccccc2)c1N	108%	107%	73.1%	103%	102%	102%	101%	97.1%	99.4%	121%	104%	101%	99.9%	72.7%	137%	99.5%	81.8%	105%	107%
